AI-2 QS modul = Vibrio harveyi AI-2 quorum sensing modulators, primary screen, JMH597 strain, luminescence/OD600 ratio; Vibrio harveyi JMH597 AI-2 luminescence/OD600 ratio, 9 h; active compounds read low; strain lacks LuxN and CqsS sensors; 0 = neutral-control median; activity change, % at 7.5 µM; 0.4% of 300,000 active; AID 2094, 2009; in the data active means activity change below about -75%, passing the limit was not always enough;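 further: luminescence divided by OD600 gain over 9 h not by final OD600 alone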
ARNT TACC3 PPI = disruptors of ARNT/TACC3 protein interaction, primary screen, biochemical, AlphaScreen, single concentration; Transforming acidic coiled-coil-containing protein 3 (Homo sapiens), Q9Y6A5; inhibition, % at 9.99 µM; 0.66% of 390,000 active; AID 623870, 2012; AlphaScreen His-ARNT PAS-B/GST-TACC3 binding, luminescence; TACC3 fragment carries E629A point mutation;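 active means mean inhibition of replicates at least 50% and at least half of replicates each reaching 50%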;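 further: 0% = complete ARNT plus TACC3 wells and 100% = ARNT alone without TACC3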
sPLA2-III inh = human group III sPLA2 inhibitors, primary screen, biochemical, QFRET, BODIPY PC-A2 liposome substrate | QFRET BODIPY PC-A2 liposome hydrolysis, fluorescence | inhibition, % at 12.2 µM | 0.56% of 370,000 active | AID 743126, 2013;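 active means inhibition above mean plus 3 SD of compounds lying within the high and low control bounds, cut at about 19% in these data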;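 further: 0% = median of test compound wells and 100% = no enzyme DMSO wells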
Target sequence (Q9NZ20 whole entry, looked up): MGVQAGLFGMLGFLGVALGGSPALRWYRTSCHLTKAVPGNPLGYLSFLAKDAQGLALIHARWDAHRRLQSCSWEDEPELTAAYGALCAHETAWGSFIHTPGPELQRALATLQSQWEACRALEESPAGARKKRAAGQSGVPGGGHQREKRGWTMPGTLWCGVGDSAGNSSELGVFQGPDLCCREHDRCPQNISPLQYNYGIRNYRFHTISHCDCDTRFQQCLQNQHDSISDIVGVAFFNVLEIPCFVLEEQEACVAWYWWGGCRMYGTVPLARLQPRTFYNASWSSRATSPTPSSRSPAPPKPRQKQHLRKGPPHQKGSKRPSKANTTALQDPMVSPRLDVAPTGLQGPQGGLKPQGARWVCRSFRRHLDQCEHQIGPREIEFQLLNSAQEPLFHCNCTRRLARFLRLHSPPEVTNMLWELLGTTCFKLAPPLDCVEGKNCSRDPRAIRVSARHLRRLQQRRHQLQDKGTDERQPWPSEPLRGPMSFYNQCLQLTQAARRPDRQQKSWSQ
Rin1 Abl inh = inhibitors of Rin1-Abl protein binding, primary screen, biochemical, TR-FRET; Tyrosine-protein kinase ABL1 (Homo sapiens) + Ras and Rab interactor 1 (Homo sapiens), …; inhibition, % at 7.35 µM; 0.4% of 360,000 active; AID 588664, 2011; in the data active means inhibition above about 5%, passing the limit was not always enough
Rin1 Abl conf = Rin1-Abl binding inhibitor retest, confirmation, biochemical, TR-FRET. shares compounds with Rin1 Abl inh. purified proteins. inhibition, % at 7.35 µM. 49% of 1,300 active
GFP quencher = GFP fluorescence inhibitors and quenchers, artefact control for Rin1-Abl interaction inhibitor project, biochemical | shares compounds with Rin1 Abl inh | inhibitors/quenchers counterscreen | inhibition, % at 6.75 µM | 8.5% of 1,300 active | AID 602125, 2011;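 further: ABL1-eGFP fusion protein alone without its partner RIN1-SBP; 0% = protein with vehicle and 100% = wells lacking protein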
GFP quench dose = GFP fluorescence inhibitors and quenchers, dose response, artefact control for Rin1-Abl interaction inhibitor project, biochemical; shares compounds with Rin1 Abl inh; 230 tested, under 10 active; GFP fluorescence interference/quenching counterscreen; IC50, µM; call rule not given here;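 further: ABL1-eGFP fusion protein alone without its RIN1 binding partner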
Starred values were filed as active, the others as inactive; / = not tested or not shown. This is a sample that favours compounds with a hit; in the whole collection about 1.5% have one here. Unless noted, no stated cut-off is given here; in the data, active means inhibition above about 6.5%; inactive means the rest.

SMILES	AI-2 QS modul	ARNT TACC3 PPI	sPLA2-III inh	Rin1 Abl inh	Rin1 Abl conf	GFP quencher	others
CC(=O)c1ccc(OCC(O)CN2CCN(c3ccccn3)CC2)cc1 (stereo not drawn)	21	/	2	9.3*	-1	0
C[C@@H]1CN([C@@H](C)CO)C(=O)c2cc(NC(=O)C3CCCCC3)ccc2O[C@@H]1CN(C)S(=O)(=O)c1cn(C)cn1	/	-2	/	/	/	/
CC(C)C(=O)Nc1ccc2c(c1)C(=O)N(C)[C@H]1CC[C@@H](CC(=O)NCc3ccccc3F)O[C@H]1CO2	/	-11	/	/	/	/
CC(Sc1nncs1)C(=O)Nc1ccc2c(c1)OCO2 (stereo not drawn)	19	-31	-1	0	/	/
CCCNC(=O)c1ccc2c(=O)c(O)c(-c3ccc(F)cc3)[nH]c2c1	17	3	/	-1	/	/
Cc1noc(C)c1S(=O)(=O)Nc1ccc2c(c1)C(=O)N([C@@H](C)CO)C[C@@H](C)[C@H](CN(C)S(=O)(=O)c1ccccc1)OCCCC[C@@H](C)O2	/	-10	/	/	/	/
OCCCNc1ncnc2c1ncn2[C@H]1CN(Cc2ccc(-c3ccccc3)cc2)C[C@@H](CO)O1	/	/	-11	19*	22*	0	GFP quench dose=>68
CCOc1cc(N2CCOCC2)c(OCC)cc1NC(C)C(=O)N1CCN(CC)CC1 (stereo not drawn)	13	42	-4	38*	1	0
CC(=O)Nc1cccc(C(=O)Nc2ccccc2C(=O)O)c1	3	-2	0	17*	-2	0
CC(C)(C)OC(=O)N1CCC(C(=O)Nc2ccc(C(=O)N3CCCCC3)cc2)CC1	/	7	5	25*	17*	0	GFP quench dose=>68
COC(=O)Nc1csc2c1NC(=O)CCCC2	14	/	17	43*	44*	-1	GFP quench dose=>68
CC1(C(=O)Nc2ccc3c(c2)OCO3)Cc2c(-c3cccc(C(N)=O)c3)ccnc2O1 (stereo not drawn)	/	/	-2	8.8*	7.8*	-2
Nc1c(C(=O)N/N=C/c2ccc(Cl)cc2)cnn1-c1ccccc1	13	-7	5	0	/	/
O=C(COc1ccccc1C(=O)N/N=C\c1ccc(O)c(O)c1)N/N=C/c1ccc(O)c(O)c1	50	/	/	28*	38*	12*
N/C(=N\OC(=O)CCCOc1ccccc1)c1ccncc1	-15	/	-2	3	/	/
COc1ccc(C2(C)NC(=O)N(CC(=O)Nc3c(C)n(C)n(-c4ccccc4)c3=O)C2=O)cc1 (stereo not drawn)	5	-3	-7	1	/	/
Oc1c(CN2CCOCC2)cc(CN2CCOCC2)c(O)c1O	/	13*	1	23*	7.0*	6
CO[C@@H]1CN(C)C(=O)c2ccc(NC(=O)C3CC3)cc2OC[C@H](C)N(Cc2cccc(F)c2)C[C@H]1C	/	-4	/	/	/	/
CCC(=O)N1CC[C@@H]2[C@H](CO)Nc3ccc(-c4cccc(C#N)c4)cc3[C@@H]21	/	8	/	/	/	/
COc1ccc(S(=O)(=O)Nc2cccc3c2O[C@@H](CN(C)CC2CC2)[C@H](C)CN([C@@H](C)CO)C3=O)cc1	/	0	/	/	/	/
CCCNC(=O)N1C[C@@H](O)COC[C@@H]2O[C@@H](CC(=O)NCCCN3CCOCC3)CC[C@H]21	/	-2	/	/	/	/
COc1ccc(CC(=O)Oc2ccc(C)cc2Br)cc1OC	15	-6	-3	41*	51*	-2	GFP quench dose=>68
CC1CCCCN1c1ncnc(N)c1[N+](=O)[O-] (stereo not drawn)	1	6	3	7.2*	0	0
C[C@@H]1CCCCO[C@H](CN(C)C(=O)c2ccccc2)[C@@H](C)CN([C@@H](C)CO)C(=O)c2cc(NC(=O)Nc3cccc4ccccc34)ccc2O1	/	-5	/	/	/	/
COc1cc(Br)c(C(=O)c2nccc3cc(OC)c(OC)cc23)cc1OC	27	10	-9	6.0*	3	0
SMILES	AI-2 QS modul	ARNT TACC3 PPI	sPLA2-III inh	Rin1 Abl inh	Rin1 Abl conf	GFP quencher	others
CC(=O)c1sc(NC(=O)c2ccc(Br)o2)nc1C	6	-1	8	12*	-4	1
C[C@@H]1CN([C@H](C)CO)C(=O)c2cccc(NC(=O)Nc3ccc4c(c3)OCO4)c2O[C@@H]1CN(C)Cc1ccc(C(=O)Nc2ccccc2N)cc1	/	26	/	/	/	/
O=C(CCC(=O)Nc1ccc(Br)cc1)N/N=C/c1cc([N+](=O)[O-])ccc1O	35	-5	6	5	/	/
COCC(=O)Nc1ccc2c(c1)[C@H]1C[C@H](CC(=O)N3CCc4ccccc4C3)O[C@H](CO)[C@H]1O2	/	-2	/	/	/	/
Nc1nc(N2CCN(C(=O)c3ccco3)CC2)nc2ccccc12	15	-7	7	8.7*	3	0
COc1ccc(-c2nc(-c3ccccn3)ncc2S(C)(=O)=O)cc1	29	14	-3	0	/	/
O=C(CCS(=O)(=O)c1ccccc1)Nc1ccc(S(=O)(=O)Nc2nccs2)cc1	/	-11	-5	4	/	/
CN(CCc1ccccc1)C(=O)c1ccc(NC(=O)Cc2ccc(NC(=O)C3CCN(C(=O)C4CCC4)CC3)cc2)cc1	/	-5	-16	27*	26*	2	GFP quench dose=>67
COc1ccccc1N1CCN(Cc2ccc(OC)c(OC)c2OC)CC1	29	3	6	0	/	/
Cc1ccccc1C(=O)NNC(=O)Cc1ccccc1	16	3	5	9.3*	-1	1
O=C(Nc1cc(N2CCOCC2)ncn1)NC1(C(F)(F)F)Oc2ccccc2O1	22	-13	11	9.8*	4	0
O=c1cc(-c2ccccc2)[nH]n1-c1ccccc1	/	6	2	2	/	/
COCCNC(=O)C(=O)NNS(=O)(=O)c1ccc(Cl)cc1	-2	-4	6	5	/	/
CC1(C2CC2)NC(=O)N(CC(=O)N2CCN(c3cccc(C(F)(F)F)c3)CC2)C1=O (stereo not drawn)	/	-3	8	8.6*	-2	1
C[C@H](CO)N1C[C@H](C)[C@@H](CN(C)Cc2ccc(-c3ccccc3)cc2)Oc2c(NS(=O)(=O)c3ccccc3)cccc2C1=O	/	3	-24	14*	9.6*	0
CC(=O)NN1C(=O)/C(=C/c2ccc(Br)o2)SC1=S	13	11	0	6.5*	-2	0
Cc1ccc(S(=O)(=O)Nc2cccc3c2O[C@H](CN(C)Cc2ccc(-c4ccccc4)cc2)[C@@H](C)CN([C@H](C)CO)C3=O)cc1	/	0	-34	10*	9.7*	0

High-throughput results (PubChem BioAssay)
